Bioassay records: PubChem, National Center for Advancing Translational Sciences (NCATS)
ELG1 genotox: qHTS screen for small molecules that induce genotoxicity in human embryonic kidney (HEK293T) cells expressing luciferase-tagged ELG1 | HEK293T ELG1-luciferase reporter, luminescence, 16 h | Potency, µM (top dose mostly 46 µM), hits mostly activators | 330,000 compounds, 1.3% hits | AID 504466, 2011; also: nearly all actives have a fitted effect of over 60% in size
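Cells (2,000/well) expressing the ELG1-luciferase fusion are dosed by pin tool and kept 16 hr at 37 °C, 5% CO2. Signal comes from ONE-Glo luciferase reagent after 30 min at room temperature.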
Rab9 promoter act: qHTS Assay for Rab9 Promoter Activators. Huh7 Rab9 promoter-luciferase reporter, luminescence, 24 h. Potency, µM (top dose mostly 9.22 µM), usual class: activators. 320,000 compounds, 2.8% hits. AID 485297, 2010; also: nearly all actives have a fitted effect of over 60% in size
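Cell-based reporter: Huh7 stable for Rab9 promoter-driven luciferase, plated in reduced-serum medium with 10% FBS at 1500 cells/well, compound-treated 24 h at 37 °C, luminescence read after 10 min reagent.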
SMN2 splice enh: qHTS Assay for Enhancers of SMN2 Splice Variant Expression. Potency, µM (series often up to 46.1 µM), actives largely listed as activators. 210,000 compounds, 2.8% hits. AID 1458, 2008. HEK293 SMN2-luciferase splicing reporter, luminescence, 30-36 h; also: nearly all actives have a fitted effect of over 55% in size
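HEK293 cells carry an SMN2 […]–luciferase reporter in which exon 7 inclusion puts luciferase in frame. Cells were plated 10-12 h before compound addition, then incubated 30-36 h at 37C. ONE-Glo luminescence was read; sodium butyrate at 4.5 mM final served as control.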
NPC1 prom act: qHTS Assay for NPC1 Promoter Activators; Huh7 NPC1 promoter luciferase reporter, 24 h; AID 485313, 2010; Potency, µM (top dose mostly 9.22 µM), most hits filed as activators; 320,000 compounds, 2.4% hits; also: nearly all actives have a fitted effect of over 60% in size
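NPC1 promoter–luciferase Huh7 cells; 24 h compound; luminescence.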
FLuc counter: qHTS profiling assay for firefly luciferase inhibitor/activator using purifed enzyme and Km concentrations of substrates (counterscreen for miR-21 project) | Luciferin 4-monooxygenase (Photinus pyralis), P08659 | purified FLuc, Km substrates, luminescence inhibition | Potency, µM (top dose mostly 57.5 µM), hits mostly inhibitors | 360,000 compounds, 6.9% hits | AID 588342, 2011; also: nearly all actives have a fitted effect of over 55% in size
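Biochemical qHTS of compounds, final roughly 60 µM downward over six points, against 10 nM purified firefly luciferase using Km concentrations of substrates (10 uM D-luciferin, 10 uM ATP) in Tris acetate pH 7.5 buffer; luminescence output.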
Of the large screens only hits and unclear results are named; the others gave an inactive call. An excerpt weighted towards active compounds, which were near 7.5% of everything screened. Calls follow the shape of the dose curve; as a rule, active = well fitted curve in the direction sought with a large enough effect; inconclusive = small, poorly fitted or top-dose-only effect, or another doubt; inactive = no such curve, though single readings can be large; an effect the other way counts as inactive or inconclusive.

CCS(=O)(=O)c1ccc2oc(Nc3ccccc3Cl)nc2c1	ELG1 genotox 5.17µM, Rab9 promoter act 0.631µM, NPC1 prom act 1.58µM, FLuc counter 9.53µM (no result: SMN2 splice enh)
O=C1Nc2cc(Cl)c(Cl)cc2N(O)N1c1cccc(Cl)c1	none
CC1=NOC(=O)/C1=C\c1ccc(-c2ccccc2Br)o1	FLuc counter 10.7µM
COc1ccc(/C=C\c2onc(C)c2S(=O)(=O)N2CCC(C(=O)NCCC(C)C)CC2)cc1	Rab9 promoter act 6.3µM
Nc1ccc(C(=O)Nc2nc3ccccc3s2)cc1	ELG1 genotox 0.52µM, Rab9 promoter act 0.4µM, SMN2 splice enh 1.6µM, NPC1 prom act 0.63µM, FLuc counter 0.38µM
c1ccc(Sc2ncnc3c2oc2ccccc23)nc1	ELG1 genotox inconclusive, Rab9 promoter act inconclusive, NPC1 prom act inconclusive, FLuc counter 21.3µM
COC(=O)c1c(NC(=O)c2ccco2)sc(C)c1C	SMN2 splice enh inconclusive
COc1ccccc1C(=O)Nc1ccc2c(c1)CCCN2C(=O)c1ccccc1	FLuc counter 9.53µM (no result: SMN2 splice enh)
COc1cc(/C=C2\SC(=S)N(N3CCOCC3)C2=O)ccc1O	none (no result: SMN2 splice enh)
Nc1ccccc1-c1nnc(-c2ccc(-c3ccccc3)cc2)o1	ELG1 genotox 2.59µM, Rab9 promoter act 3.16µM, SMN2 splice enh inconclusive, NPC1 prom act 3.98µM, FLuc counter 3.01µM
CCN1CCN(Cc2ccc(NC(=O)c3cc(NC(=O)c4cc(C)on4)cc(OC)c3)cc2C(F)(F)F)CC1	ELG1 genotox inconclusive, FLuc counter inconclusive (no result: SMN2 splice enh)
CCOc1cc(/C=N/NC(=O)CNc2cccc(C)c2)ccc1OC(=O)c1ccccc1	none
